Results published in PubChem BioAssay (NCATS).
Records with an inconclusive call do not appear. Values without a mark were called inactive. Activity calls are given as the source filed them. The call rests on the fitted dose curve; in most records, active means well fitted cell-killing curve with a large enough effect; inconclusive means small, poorly fitted or top-dose-only effect, or effect the other way; inactive means no such curve, though single readings can be large or run the other way.

Assay: Viability qHTS for spleen associated tyrosine kinase inhibitor (SYKi) drug resistant MV4-11 cells (AID 1963824); further: nearly all actives have a fitted effect of over 35% in size
Conditions: SYKi-resistant MV4-11 viability, CellTiter-Glo, 72 h; series mostly up to 45 µM; viability, % of control: at the top concentration
Outline: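 SYK inhibitor-resistant MV4-11 AML cells, 500 per well, added to predispensed compounds and incubated 72 hr at 37 C, 5% CO2. Viability measured by CellTiter-Glo luminescence after 10 min at room temperature.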
Potency means the concentration at half of the fitted maximal effect.

| Compound | viability, % of control | Potency |
| --- | --- | --- |
| Cc1ncc([N+](=O)[O-])n1C[C@H](O)CN1CCOCC1 | 102% | – |
| COC(=O)C1=C[C@@H](O)[C@@H](O)[C@H](O[C@@H]2O[C@H](CO)[C@@H](O)[C@H](O)[C@H]2OC(=O)/C=C/c2ccccc2)C1 | 90.2% [at 17.3 µM] | – |
| COc1cc(O)cc(OC2OC(CO)C(O)C(O)C2O)c1 (stereo unspecified) | 108% | – |
| OC[C@H]1O[C@@H](O[C@H]2[C@H](O)[C@@H](CO)O[C@@H](OCc3ccccc3)[C@@H]2O[C@@H]2OC[C@](O)(CO)[C@H]2O)[C@H](O)[C@@H](O)[C@@H]1O | 81.7% [at 17.3 µM] | – |
| COC(=O)C1=CO[C@@H](O[C@@H]2O[C@H](CO[C@@H]3O[C@H](COC(=O)/C=C/c4cc(OC)c(O)c(OC)c4)[C@@H](O)[C@H](O)[C@H]3O)[C@@H](O)[C@H](O)[C@H]2O)[C@@H]2C(CO)=CC[C@H]12 | 85.5% [at 17.3 µM] | – |
| CC1=CC(=O)CC(C)(C)C1CCC(C)OC1OC(COC(=O)c2cc(O)c(O)c(O)c2)C(O)C(O)C1O (stereo unspecified) | 106% [at 17.3 µM] | – |
| CC1(C)CC[C@]2(C(=O)O)CC[C@]3(C)C(=CCC4[C@@]5(C)CC[C@H](O[C@@H]6O[C@H](C(=O)O)[C@@H](O)[C@H](O)[C@H]6O)C(C)(CO)C5CC[C@]43C)C2C1 (stereo partly specified) | 93.3% [at 17.3 µM] | – |
| CC(C)(C)n1nc(Cc2cccc3ccccc23)c2c(N)ncnc21 | – | 13 µM (active) |
| CN(C)c1ccc(Nc2c3ccc(NC(=O)CCN4CCCC4)cc3nc3cc(NC(=O)CCN4CCCC4)ccc23)cc1 | – | 4.11 µM (active) |
| CC/C=C\CCO[C@@H]1O[C@H](CO)[C@@H](O)[C@H](O)[C@H]1O | 95.3% | – |
| COc1cc(O)cc(O[C@@H]2O[C@H](CO)[C@@H](O[C@@H]3OC[C@](O)(CO)[C@H]3O)[C@H](O)[C@H]2O)c1OC | 78.9% [at 17.3 µM] | – |
